High-throughput results (PubChem BioAssay)
Shown are actives, neighbours in structure and some others; about 11% of the full set was active somewhere.
IMPase Li inh: cell-permeable IMPase inhibitors with lithium potentiation | CHO-M1 cells, IP1 TR-FRET (IP-One), carbachol + lithium | Potency, µM (top dose mostly 59.4 µM), inactives show at the top dose activity, negative = IMPase inhibition, usual class: inhibitors | AID 1457 | actives 0.35% (n = 210,000); active means well fitted curve in the direction sought with a large enough effect; inconclusive means small, poorly fitted or top-dose-only effect, or another doubt; inactive means no such curve, though single readings can be large; an effect the other way counts as inactive or inconclusive;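 further: IP1 builds up when IMPase is blocked and the TR-FRET signal falls; potency means the concentration at half of the fitted maximal effect; plate controls were basal vehicle for no effect and high inhibitor control for full effect; nearly all actives have a fitted effect of over 50% in size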
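CHO-M1, 2000 cells/well, 16–30 h culture; cpd + low Li+, 30 min 37C; lysis with d2-IP1/Eu-anti-IP1 Ab, 10 min RT; TR-FRET 665/620 ratio and 620 channel; AC50 via Hill.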
ALDH1A1 inh: ALDH1A1 (human) enzyme inhibition; P00352; Purified ALDH1A1, NADH fluorescence, propionaldehyde substrate; Potency, µM (series often up to 75.3 µM), without a hit: top-dose activity, negative = inhibition, usual class: inhibitors; actives 7.3% (n = 220,000); AID 1030;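 further: potency means the concentration at half of the fitted maximal effect; plate controls were no enzyme wells and a reference inhibitor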
HPGD inh: HPGD (human) dehydrogenase inhibition | P15428 | purified HPGD, NADH fluorescence kinetic, PGE2 substrate | Potency, µM, for the others: top-dose activity change, negative = inhibition, usual class: inhibitors | actives 4.3% (n = 150,000); further: potency means the concentration at half of the fitted maximal effect
Target sequence (P15428 whole entry, looked up): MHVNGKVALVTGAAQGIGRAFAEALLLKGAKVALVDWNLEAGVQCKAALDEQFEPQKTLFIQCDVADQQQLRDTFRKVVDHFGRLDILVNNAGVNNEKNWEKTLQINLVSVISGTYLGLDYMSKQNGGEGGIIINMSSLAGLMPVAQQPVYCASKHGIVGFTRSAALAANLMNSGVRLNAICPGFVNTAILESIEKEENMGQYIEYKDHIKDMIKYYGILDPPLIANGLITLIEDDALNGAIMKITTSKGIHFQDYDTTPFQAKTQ
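20 nM HPGD preincubated 15 min at room temperature with compound in 50 mM Tris-HCl pH 8, 0.01% Tween 20. Started with 1 mM NAD+ and 30 uM prostaglandin E2; NADH fluorescence (360/450 nm) read 5 times over 30-s intervals, last minus first.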
PNC inhibitor: inhibitors of perinucleolar compartment assembly. PC3M PTB-GFP, PNC prevalence imaging, 16 h; hits give low values. activity change (PNC), negative = inhibition, % at 10 µM. actives 3.1% (n = 140,000). AID 2417;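 active means readout at or below -70, meaning at least 70% loss of cells showing the perinucleolar compartment, a nuclear body marking cancer cells; inconclusive means readout between -30 and a set limit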;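 further: plate controls were DMSO wells for no effect and camptothecin positive control wells for full effect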
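Compounds are pinned in duplicate onto adhered PC3M cells stably expressing GFP-tagged PTB and incubated 16 h at 37 C. Cells are then fixed, nuclei stained with Hoechst, and PNC-positive cells counted.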
IMPase cell inh: membrane-permeable compound that blocks inositol monophosphatase; inhibition (IP1 accumulation), % at 46.1 µM; P97697; CHO-M1 cells, IP1 accumulation, HTRF TR-FRET ratio; 120,000 tested, under 10 active; active means well fitted curve in the direction sought with a large enough effect in the signal ratio, not every such curve was filed as active; inconclusive means small, poorly fitted or top-dose-only effect, or a change in a side signal; inactive means no such curve, though single readings can be large or run the other way; the % refers to the signal ratio;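 further: cells stimulated with carbachol in lithium chloride buffer; plate controls were DMSO basal wells for no effect and reference inhibitor wells for full effect; higher means more IMPase inhibition seen as more IP1 and lower FRET ratio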
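Measured: the HTRF emission ratio (665/620 nm) plus the 620 nm donor channel, each fitted to the Hill equation to give AC50. Cells were CHO-M1 given compounds up to 46 uM and a 30 min carbachol stimulation at 37C.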
NPSR antag: antagonists of human neuropeptide S receptor cAMP signaling; Q6W5P4; Potency, µM (highest dose often 38.3 µM), without a hit: at the top dose activity change, negative = inhibition, actives largely listed as inhibitors; CHO-NPSR cells, cAMP TR-FRET, antagonist mode; actives 1% (n = 220,000); active means well fitted curve in the direction sought with a large enough effect; inconclusive means small, poorly fitted or top-dose-only effect, or another doubt; inactive means no such curve, though single readings can be large; an effect the other way counts as inactive or inconclusive; further: potency means the concentration at half of the fitted maximal effect; nearly all actives have a fitted effect of over 50% in size
Target sequence (Q6W5P4 whole entry, looked up): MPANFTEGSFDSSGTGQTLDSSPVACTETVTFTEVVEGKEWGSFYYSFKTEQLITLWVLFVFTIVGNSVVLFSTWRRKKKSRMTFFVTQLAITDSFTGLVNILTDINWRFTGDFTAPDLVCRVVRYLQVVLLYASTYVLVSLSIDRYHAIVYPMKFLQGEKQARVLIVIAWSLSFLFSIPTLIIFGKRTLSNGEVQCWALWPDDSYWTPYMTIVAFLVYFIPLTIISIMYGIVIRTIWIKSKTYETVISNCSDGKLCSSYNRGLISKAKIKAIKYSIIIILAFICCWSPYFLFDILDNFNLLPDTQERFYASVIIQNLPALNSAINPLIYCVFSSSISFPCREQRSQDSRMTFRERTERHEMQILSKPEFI
* marks the source's active call; other numbers are inactive results; u = inconclusive; x = not tested or not shown; [ ] = remark or other dose. Unless noted, the call rests on the fitted dose curve; in most records, active means well fitted inhibition curve with a large enough effect (not every such curve was filed as active); inconclusive means small, poorly fitted or top-dose-only effect, or another doubt; inactive means no such curve, though single readings can be large or run the other way. Unless noted, on the % scale 0 is the no-effect control and ±100 the full control effect.

SMILES	IMPase Li inh	ALDH1A1 inh	HPGD inh	PNC inhibitor	IMPase cell inh	NPSR antag
CN(C)/C=N/C(=S)Nc1ccccc1Cl	-11%	2%	x	x	x	7%
Cc1cc(N2C(=O)C(O)=C(C(=O)c3cccs3)C2c2ccccc2)no1 (centres undefined)	14µM*	-3%	-2%	34	u	u
CCc1nc(N2CCCC2C(=O)O)c2oc3ccccc3c2n1 (centres undefined)	-3%[38.3 µM]	u	u	-12	1	-9%[46.1 µM]
Cc1nn(-c2ccccc2)c2ncc(C(=O)c3cc(Cl)ccc3O)cc12	15%	-4%	16µM*	-28	x	-23%
COc1ccc(C)cc1-n1c(C)cc(C=O)c1C	5%	u	x	x	x	-7%
COc1cccc(C(=O)Nc2ccc(C3CC3(Cl)Cl)cc2)c1 (centres undefined)	26%	11µM*	x	x	x	-22%
FC(F)(F)c1cccc(N2CCN(Cc3nnc(-c4ccccc4)o3)CC2)c1	x	x	x	x	-2	x
Cc1ccc(S(=O)(=O)/C(C#N)=C/c2c(N3CCCCC3)nc3ccccn3c2=O)cc1	x	x	x	x	x	19%[7.67 µM]
c1cncc(-c2cncnc2NC2CCNCC2)c1	7%	25µM*	x	x	x	x
O=C(NNS(=O)(=O)c1ccc(Cl)cc1)c1cccs1	2%	-5%	x	x	x	8%
CCOc1ccccc1-n1nnnc1SCc1nc2ccccc2s1	26%[38.3 µM]	10µM*	-13%	27	4	-19%[46.1 µM]
CN(CCNC(=O)CCNC(=O)Cn1ccc2ccccc2c1=O)Cc1ccccc1	x	-3%	x	-27	-6	-2%[46.1 µM]
CC(=O)OC[C@H]1O[C@@H](O/N=C(\C)CCN2CCCCc3nc(C)c(C)cc32)[C@H](OC(C)=O)[C@@H](OC(C)=O)[C@@H]1OC(C)=O	2%	-3%	-4%	u	x	-7%
COc1ccc(C(C)=O)cc1CN1C(=O)NC2(CCCCCCC2)C1=O	7%	6.3µM*	x	x	x	-8%
CCOc1ccccc1OCCn1ncc2ccc(OC)c(OC)c2c1=O	-14%[38.3 µM]	u	-19%	15	u	-7%[46.1 µM]
COC(=O)c1sccc1NC(=O)CSc1ccccc1NS(=O)(=O)c1ccc(Cl)cc1	8%[38.3 µM]	13µM*	-16%	-26	0	u
CCc1ccc(S(=O)(=O)NC(CC(=O)O)c2ccccc2)cc1 (centres undefined)	-5%[38.3 µM]	u	-10%	u	0	-23%[46.1 µM]
CC[n+]1c(/C=C2\Sc3ccccc3N2C)ccc2cccc(C)c21	u	u	x	x	x	10µM*
CCc1ccccc1N(C)C(=O)CCc1nc(-c2ccc(C)cc2)no1	28%[38.3 µM]	-13%	14µM*	12	5	u
O=C(CSc1ncc(-c2ccccc2)[nH]1)Nc1cccc(O)c1	12%[38.3 µM]	-10%	-15%	u	-2	-12%[46.1 µM]
CCc1nnc(NS(=O)(=O)c2ccc(NC(=S)NC(=O)c3ccc(Br)cc3)cc2)s1	-4%	-7%	14µM*	-5	x	-47%
COc1ccc(N2CCC(CNC(=O)Nc3ccc(OC)cc3OC)C2)cc1 (centres undefined)	19%[38.3 µM]	u	-9%	u	13	u
Cc1ccc(-n2c(C3CC3c3ccc(Cl)cc3)n[nH]c2=S)cc1 (centres undefined)	11%[38.3 µM]	7%	8.9µM*	u	5	u
COc1ccc(CNC(C)C(=O)Nc2ccc3ccccc3c2)cc1OC (centres undefined)	4%	15%	x	x	x	-4%
O=[N+]([O-])c1nn(-c2ccc3c(c2)OCCO3)n(O)c1=Nc1ccc(Cl)cc1	14%[38.3 µM]	u	-3%	33	4	-15%[46.1 µM]
SMILES	IMPase Li inh	ALDH1A1 inh	HPGD inh	PNC inhibitor	IMPase cell inh	NPSR antag
Cc1noc(C)c1COc1ccc(C(=O)OCC(=O)Nc2ccc3ccccc3c2)cc1	29%[38.3 µM]	-5%	-17%	6	-3	-30%[46.1 µM]
CCc1ccc(NC(=O)CC2C(=O)N(c3ccc(C)cc3)C(=O)N2CCc2ccncc2)cc1 (centres undefined)	9%	3.5µM*	x	x	x	-39%
CNC(=O)[C@H](C)[C@H]1C[C@]1(C)[C@H](NC(=O)OCc1ccccc1)c1ccccc1	-7%	7.9µM*	-11%	x	x	x
Cc1ccc(O)c(C(=O)c2cc(C#N)c(=O)n(-c3nccs3)c2)c1	13%	8.9µM*	x	x	x	12%
O=C1c2ccccc2C(O)(Cc2ccccc2)N1C1CCCCC1 (centres undefined)	5%[38.3 µM]	22µM*	-13%	u	-6	-18%[46.1 µM]
O=C(CN1CCC(NC(=O)c2ccco2)CC1)Nc1ccccc1[N+](=O)[O-]	1%	22µM*	x	x	x	1%
CC(=O)c1c(NCc2ccccc2)nc(=O)n(-c2ccccc2)c1C	6%[38.3 µM]	14µM*	-21%	13	2	-19%[46.1 µM]
COc1ccc(-c2nnc(SCc3nnc(-c4ccccc4)o3)n2-c2ccccc2)cc1	-6%[38.3 µM]	-2%	7.9µM*	u	-7	u
Cc1ccc(NC(=O)c2cccc(OCc3c(C)noc3C)c2)cc1S(=O)(=O)Nc1ccccc1Cl	1%	-5%	u	u	x	-10%
CC(=O)NCCc1c(Cc2ccccc2)[nH]c2ccccc12	1%	2%	14µM*	x	0	x
COc1ccc(CNc2nc(-c3ccccc3)nn2C(=O)c2ccc([N+](=O)[O-])cc2)cc1	6%	-11%	-24%	-18	-7	4%
Cn1c(C(=O)N2CCN(Cc3ccccc3)CC2)cc2c(=O)n(C)c3ccccc3c21	17%[38.3 µM]	u	16µM*	33	5	-14%[46.1 µM]
COc1cc(C(=O)NNC(=O)NC2CCCCC2)cc(OC)c1OC	13%[38.3 µM]	6%	-1%	-120*	-17[1.84 µM]	10%[46.1 µM]
CCCc1[nH]n(-c2ccc([N+](=O)[O-])cc2)c(=O)c1C=NCCc1ccc(OC)c(OC)c1	6%	1.8µM*	x	x	x	18%
N#C/C(=N\Nc1cc(Cl)cc(Cl)c1)c1nnc2n1CCCCC2	17%	8.9µM*	25µM*	u	x	-41%
Cc1cc(C(=O)OCC(=O)c2cccc([N+](=O)[O-])c2)c2ccccc2n1	1%	-2%	-24%	u	-7	11%
Cc1cccc2cc(CN(CCCN3CCOCC3)Cc3nnnn3C(C)(C)C)c(=O)[nH]c12	30%[38.3 µM]	25µM*	-5%	38	0	-12%[46.1 µM]
Cc1oc(C(C)(C)C)cc1C(=O)NCc1ccc2c(c1)OCO2	x	-5%	x	x	x	13%
O=C(O)CCn1nnc(-c2cccs2)n1	-5%[38.3 µM]	17%	0%	-105*	-18	-7%[46.1 µM]
Cc1scc(C(=O)NCc2ccco2)c1-c1ccccc1	16%[38.3 µM]	u	32µM*	u	-1	-19%[46.1 µM]
CCNc1c([N+](=O)[O-])c(=O)oc2ccccc12	-13%	18µM*	x	x	x	2%
